# Experimental data published in PubChem BioAssay (NCI).
# Compounds without any hit were thinned out: in the full panel of roughly 83,000, 20% have a hit.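 Growth was measured after 48 h exposure to one concentration of compound in 96-well plates. Values under 10 count as active.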 Values without a mark were called inactive. Active and inactive are the calls of the source.
# Assays:
# Experiment in all cases: NCI-60 one-dose screen, 48 h (100 = growth as untreated, 0 = no growth, -100 = all killed)
# SR leukemia = conditions: 10 µM unless noted
# RPMI-8226 leukemia = conditions: 10 µM unless noted
# OVCAR-8 ovarian = conditions: 10 µM unless noted
# OVCAR-5 ovarian = conditions: 10 µM unless noted
# SK-OV-3 ovarian = conditions: 10 µM unless noted
# IGROV1 ovarian = conditions: 10 µM unless noted
# OVCAR-3 ovarian = conditions: 10 µM unless noted
# HS 578T breast = conditions: 10 µM unless noted
# NCI/ADR-RES ovarian = conditions: 10 µM unless noted
# T-47D breast = conditions: 10 µM unless noted
# BT-549 breast = conditions: 10 µM unless noted
# MDA-MB-435 melanoma = conditions: 10 µM unless noted
# MCF7 breast = conditions: 10 µM unless noted
# HCT-116 colon = conditions: 10 µM unless noted
# HCC-2998 colon = conditions: 10 µM unless noted
# KM12 colon = conditions: 10 µM unless noted
# SW-620 colon = conditions: 10 µM unless noted
# OVCAR-4 ovarian = conditions: 10 µM
Compound,growth (SR leukemia),growth (RPMI-8226 leukemia),growth (OVCAR-8 ovarian),growth (OVCAR-5 ovarian),growth (SK-OV-3 ovarian),growth (IGROV1 ovarian),growth (OVCAR-3 ovarian),growth (HS 578T breast),growth (NCI/ADR-RES ovarian),growth (T-47D breast),growth (BT-549 breast),growth (MDA-MB-435 melanoma),growth (MCF7 breast),growth (HCT-116 colon),growth (HCC-2998 colon),growth (KM12 colon),growth (SW-620 colon),growth (OVCAR-4 ovarian) [%]
O=C(Nc1cccc2cccnc12)c1cc(C(=O)c2ccc(Cl)cc2)n2ccc(-c3ccncc3)cc12,125%,103%,97.8%,98.9%,92.1%,89.1%,111%,89.6%,105%,95.7%,93.9%,97.6%,98.3%,101%,113%,108%,–,–
COc1cc(Cl)cc(-c2nn(C(=O)NS(=O)(=O)c3ccccc3)cc2-c2ccncc2)c1,87.6%,91.7%,33.1%,96.5%,83.2%,92.1%,104%,79.2%,97.5%,92.5%,36.9%,91%,99.8%,93.7%,–,102%,114%,–
C=C(C)[C@@H]1CC[C@]2(COCCC#N)CC[C@]3(C)[C@H](CC[C@@H]4[C@@](C)(CCCNCCC#N)[C@H](C(=C)C)CC[C@]43C)[C@@H]12,19.1% [100 µM],-37.1% [100 µM] (active),3.88% [100 µM] (active),36.7% [100 µM],65.1% [100 µM],7.81% [100 µM] (active),-0.365% [100 µM] (active),22.2% [100 µM],46.3% [100 µM],23.4% [100 µM],41% [100 µM],1.59% [100 µM] (active),9.79% [100 µM] (active),-53.8% [100 µM] (active),12.9% [100 µM],27.4% [100 µM],-38.3% [100 µM] (active),–
CC(C)[C@H]1CCC2=C3CC[C@]45OC(=O)[C@@]6(CCC(C)(C)C[C@H]64)CC[C@@]5(C)[C@]3(C)CC[C@@]21C,60.3% [100 µM],58.2% [100 µM],70.3% [100 µM],107% [100 µM],75.3% [100 µM],61% [100 µM],80.2% [100 µM],61.6% [100 µM],81.9% [100 µM],53.9% [100 µM],82.1% [100 µM],78.5% [100 µM],61.2% [100 µM],51.6% [100 µM],97.9% [100 µM],76% [100 µM],78.7% [100 µM],–
CCOc1ccc(S(=O)(=O)Nc2ccc3c(c2)N(S(=O)(=O)CC)CCC3)cc1,97.6%,77.1%,77.5%,94.6%,72.7%,71.3%,54.3%,80.7%,89.9%,68.1%,95.2%,78.8%,44.9%,90.8%,78.2%,77%,68.3%,–
CSc1cccc([N+](=O)[O-])c1,107%,96.8%,107%,101%,97.8%,101%,110%,107%,109%,90.1%,104%,100%,108%,100%,108%,113%,108%,–
CC1(C)CC[C@]2(C(=O)O)CC[C@]3(C)C(=CC[C@@H]4[C@@]5(C)C/C(=C/c6cccnc6)[C@H](O)C(C)(C)[C@@H]5CC[C@]43C)[C@@H]2C1,37.3% [100 µM],-12% [100 µM] (active),13.2% [100 µM],-2.1% [100 µM] (active),1.32% [100 µM] (active),2.18% [100 µM] (active),–,3% [100 µM] (active),3.8% [100 µM] (active),15.1% [100 µM],0.607% [100 µM] (active),7.02% [100 µM] (active),3.95% [100 µM] (active),-33.4% [100 µM] (active),-37.5% [100 µM] (active),-38.1% [100 µM] (active),13.3% [100 µM],–
CC(=O)O.CC(=O)O.O.[Fe],124%,135%,99.1%,105%,94.1%,106%,108%,93.2%,–,97.7%,–,128%,111%,108%,115%,104%,98.3%,–
CCc1cccc(Cl)c1,103%,101%,104%,105%,107%,100%,–,118%,–,107%,92%,107%,99.4%,104%,106%,101%,111%,–
CC(C)=CC/C=C(/C)[C@H]1CC[C@]2(C)[C@@H]1CC[C@@H]1[C@@]3(C)CCC(=O)NC(C)(C)[C@@H]3CC[C@]12C,12.3% [100 µM],-31.4% [100 µM] (active),0.344% [100 µM] (active),9.08% [100 µM] (active),38.6% [100 µM],-67.6% [100 µM] (active),–,-17.7% [100 µM] (active),13% [100 µM],-3.77% [100 µM] (active),-0.884% [100 µM] (active),-4.47% [100 µM] (active),8.52% [100 µM] (active),-37.4% [100 µM] (active),5.26% [100 µM] (active),-56% [100 µM] (active),-58.8% [100 µM] (active),–
O=C(Nc1ccc(Oc2ccc(F)cc2)c(Cl)c1)c1cnccn1,49.3%,80.4%,71.4%,81.1%,100%,62.6%,43.6%,–,40.8%,42.9%,100%,-2.8% (active),29.7%,58.7%,76.3%,27.5%,37%,–
Cc1ccc(Cn2c(O)c(N=NC(=O)c3ccc(S(N)(=O)=O)cc3)c3ccccc32)cc1,104%,91.7%,92.7%,109%,109%,107%,–,101%,108%,83.7%,102%,102%,95%,102%,114%,106%,100%,–
C=C(C)[C@@H]1CC[C@]2(C(=O)N3CCN(C)CC3)CC[C@]3(C)[C@H](CC[C@@H]4[C@@]5(C)C/C(=C/c6ccncc6)[C@H](O)C(C)(C)[C@@H]5CC[C@]43C)[C@@H]12,-14.3% [100 µM] (active),-26.6% [100 µM] (active),-57.9% [100 µM] (active),7.38% [100 µM] (active),0.185% [100 µM] (active),-23.5% [100 µM] (active),-50% [100 µM] (active),–,-64% [100 µM] (active),10.8% [100 µM],-43% [100 µM] (active),-39.7% [100 µM] (active),-60.6% [100 µM] (active),-79.3% [100 µM] (active),-80.7% [100 µM] (active),-80.4% [100 µM] (active),–,–
C=C(C)[C@@H]1CC[C@]2(C(N)=O)CC[C@]3(C)[C@H](CC[C@@H]4[C@@]5(C)C/C(=C/c6cccnc6)[C@H](O)C(C)(C)[C@@H]5CC[C@]43C)[C@@H]12,12.8% [100 µM],13.1% [100 µM],21.9% [100 µM],14.1% [100 µM],31.6% [100 µM],17.5% [100 µM],29.1% [100 µM],–,11.3% [100 µM],16.1% [100 µM],26.6% [100 µM],9% [100 µM] (active),11.3% [100 µM],7.1% [100 µM] (active),19.5% [100 µM],14.2% [100 µM],18.8% [100 µM],–
COc1ccccc1S(=O)Nc1ccccc1 (stereo not given),82.7%,99.9%,94.2%,–,105%,107%,–,–,105%,107%,108%,97.6%,95.1%,115%,107%,106%,72%,110
